Bioassay records: PubChem, National Center for Advancing Translational Sciences (NCATS)
SARS PLpro yeast = SARS-CoV PLP inhibition in yeast. S. cerevisiae expressing SARS-CoV PLpro, growth rescue. 330,000 compounds, 0.19% hits. Potency, µM (series often up to 32.9 µM), usual class: activators; calls by dose curve; note: nearly all actives have a fitted effect of over 55% in size
Sm TGR inh = S. mansoni TGR enzyme inhibition; Q962Y6; purified TGR, DTNB reduction, TNB absorbance 405 nm; Potency, µM (series often up to 114 µM), hits mostly inhibitors; 360,000 compounds, 3% hits; note: nearly all actives have a fitted effect of over 60% in size
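Kinetic colorimetric format: TGR-catalysed, NADPH-driven DTNB reduction monitored via TNB absorbance. Enzyme dispensed at 20 nM; compound exposure 15 min at room temperature before reaction start.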
Pf growth 48h = P. falciparum growth inhibition at 48 hours (one generation). Potency, µM (titrated, usually from 28.7 µM), actives largely listed as inhibitors. P. falciparum luciferase growth in erythrocytes, 48 h. AID 504832. 310,000 compounds, 5.9% hits
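Luciferase-expressing P. falciparum in infected erythrocytes (2% hematocrit, 0.1% parasitemia final) in RPMI 1640/0.5% Albumax were exposed to compound for 48 hours at 37 C, 5% CO2; growth read as luminescence.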
Pf growth 96h = P. falciparum growth inhibition at 96 hour, primary screen for plastid delayed-death inhibitors; P. falciparum luciferase reporter growth, 96 h; Potency, µM (highest dose often 28.7 µM), actives largely listed as inhibitors; 320,000 compounds, 6.9% hits; AID 504834
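P. falciparum expressing integrated firefly luciferase grown in erythrocytes (2% hematocrit, 0.05% parasitemia final) with compounds for 96 hours at 37 C, 5% CO2. Growth inhibition read as loss of luminescence after adding luciferase detection reagent.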
Hits are given with their value; - = inactive; ? = inconclusive; . = no result shown; ! = a repeat was not active; [ ] = dose if it differs, or a comment. Only some compounds are listed: those with a hit (about 12% of all), similar ones and a draw of the others. Unless noted, calls come from the whole dose curve; as a rule, active = well fitted curve in the direction sought with a large enough effect; inconclusive = small, poorly fitted or top-dose-only effect, or another doubt; inactive = no such curve, though single readings can be large; an effect the other way counts as inactive or inconclusive.

SMILES	SARS PLpro yeast	Sm TGR inh	Pf growth 48h	Pf growth 96h
CCOc1ccc2[nH]c3c(N4CCc5ccccc5C4)ncnc3c2c1	-	-	?	13µM
O=C(Nc1ccc2c(c1)nc1n2CCN(Cc2ccccc2)C1)NC1CCCCC1	-	?	.	-
COc1cc(OC)c2c(C)cc(=O)oc2c1C(CCN1CCN(c2ccccc2)CC1)c1ccc2c(c1)OCO2 (stereo not drawn)	-	-	3.29µM	2.08µM
CCN1C(=O)[C@H]2[C@@H](c3ccc(-c4ccc(OC)cc4)c(OC)c3)N[C@@](CC(C)C)(C(=O)OC)[C@H]2C1=O	-	.	.	.
CC(=O)c1sc2nc(=O)c(C)nn2c1C	-	-	-	3.7µM
FC(F)(F)c1nnc2ccc(N3CCOCC3)nn12	-	-	-	.
CCOc1ccccc1/C=C/c1onc(C)c1S(=O)(=O)N1CCC(C(=O)N(CC)CC)CC1	-	-	10µM	-
CC(=O)N1CCN(c2ccc(NC(=O)c3cccc([N+](=O)[O-])c3)cc2)CC1	-	-	?	?
Cc1cccc(C)c1OCC(=O)NNC(=S)NC(=O)C1CC1	-	-	?	10µM
Cc1cc(/C=N/NC(N)=S)c(C)n1-c1cccc(Cl)c1	-	-	-	-[5.75 µM]
COc1ccc(C)cc1S(=O)(=O)Nc1ccc2c(c1)N(C(C)=O)CCC2	-	-	?	?
Cc1cc(=O)n(Cc2ccccc2Cl)c2c1c(C)nn2-c1ccccc1	.	-	.	.
CCCN1C(=O)/C(=C/c2c(NCCCOCC)nc3c(C)cccn3c2=O)SC1=S	-	-	?	-
N#Cc1ccc(-c2ccc(OCC(=O)NN=Cc3ccncc3)cc2)cc1	-	.	.	.
COc1ccc(NC(=S)NN2CCN(C)CC2)cc1OC	-	-	-	2.3µM
O=C(Nc1ccc(Cl)c(C(F)(F)F)c1)N1CCCC(O)C1 (stereo not drawn)	-	-	-	0.66µM
Cc1ccc(NC(=O)CSCc2cc(=O)n3ccsc3n2)c(C)c1	-	-	-	-
Cc1cc(N2CCN(C)CC2)ccc1NC(=O)c1ccc(-c2ccc(Cl)cc2)o1	-	-	?	4.1µM
Cc1ccnc(-n2c(C)cc(/C=N/NC(=O)COc3cccc4cccnc34)c2C)c1	-	-	-	-
COC(=O)[C@@]1(Cc2ccc(OC)cc2)[C@H]2c3cc(C(=O)N4CCCC4)n(CCN4CCNC4=O)c3C[C@H]2CN1C(=O)c1ccccc1	-	-	1.9µM	1.7µM
CN(C)C1=NC[C@H](Cc2ccccc2)N1CCC1CCCC1	-	-	10µM	?
COc1ccc2c(c1)Cc1sc(NC(C)=O)nc1-2	-	56µM	-	-
Cc1ccc(CNC(=O)COCc2cc(-c3ccc4c(c3)OCO4)on2)cc1	.	-	.	.
Cc1occc1C(=O)NCCCCc1ccccc1	-	20µM	.	?
Cc1ccc2nc(SCC(=O)c3c[nH]c4ccccc34)[nH]c2c1	-	.	2.9µM	?
SMILES	SARS PLpro yeast	Sm TGR inh	Pf growth 48h	Pf growth 96h
CC1(C)CC(=O)C=C(NC2=CC3OC(c4ccccc4)OCC3OC2=O)C1 (stereo not drawn)	-	20µM	-	-
O=C1NCCCC2c3c(cc(Br)c(O)c3Br)OC12N1CCCCC1 (stereo not drawn)	-	22µM	-	.
CCc1nn(CC(=O)NCCc2ccc(OC)cc2OC)c(=O)c2cc3sccc3n12	.	-	.	.
Cc1cccn2c(=O)c(/C=C(\C#N)c3nc4ccccc4n3C)c(Oc3ccc(Br)cc3)nc12	.	-	.	.
CN(CCCNC(=O)c1cc2c(Cl)nc3ccccc3c2s1)Cc1ccccc1	-	20µM!	3.3µM	?
CC(=O)Nc1ccc(C(=O)OCC(=O)N2CCC(Cc3ccccc3)CC2)cc1	-	-	?	?
Cc1ccccc1CS(=O)(=O)c1nnc([C@H](Cc2ccccc2)NC(=O)OC(C)(C)C)o1	-	1.1µM	.	?
Cc1cc(NS(=O)(=O)c2ccc(NC(=O)C(C(C)C)N3C(=O)c4ccccc4C3=O)cc2)nc(C)n1 (stereo not drawn)	-	-	-	-
CSc1nnc(N2C(=O)C(O)=C(C(=O)c3ccco3)C2c2cccc(Cl)c2)s1 (stereo not drawn)	-	8.91µM	-	-
CC1(C)CC(=O)C2=C(C1)OC(N)=C(C#N)C2c1ccc[nH]1 (stereo not drawn)	-	18µM	-	-
COc1ccc(C2c3ccc(O)cc3Oc3ncn4nc(-c5ccccn5)nc4c32)cc1OC (stereo not drawn)	-	-	10µM	-
Cc1ccc(S(=O)(=O)Nc2cccc3cccnc23)cc1	-	-	.	3.7µM
CC1(C(=O)NC2CCCCC2)Cc2ccccc2C(=O)N1Cc1ccc(Cl)cc1 (stereo not drawn)	.	-	.	.
COc1ccc(C)cc1NC(=O)C(=O)c1cn(CC(=O)N2CCCC2)c2ccccc12	-	-	?	8.28µM
FC(F)(F)c1ccccc1NC(=S)Nc1ccccc1	-	?	-	1.47µM
Cc1ccc(N2C(=O)CN(Cc3sccc3C)C2=S)cc1C	-	-	11.7µM	-
Cn1c(=O)c2c(nc(NCCc3ccccc3)n2Cc2ccc(F)cc2)n(C)c1=O	-	-	12µM	?
COC(=O)N/N=C(\C)c1ccc(-n2ccnc2)cc1	-	-	-	-
CO[C@H]1[C@@H](OC(N)=O)[C@H](O)[C@@H](Oc2ccc3c(O)c(NC(=O)c4ccc(O)c(CC=C(C)C)c4)c(=O)oc3c2C)OC1(C)C	.	.	-	-
COc1cccc([C@@H]2Nc3ccc(C(=O)O)cc3[C@@H]3C=CC[C@@H]32)c1OC	.	-	.	.
COc1ccc(NC(=O)CC(c2ccccc2)c2ccco2)cc1 (stereo not drawn)	-	40µM	?	-
COC(=O)c1cccc(NC(=O)N(C)CCc2c(C)nn(C)c2C)c1	.	-	.	.
Nc1nc2n(n1)C1(CCCCC1)C1=C(CCCC1)N2	-	?	-	10µM
CCn1cc(Cl)c(C(=O)NNC(=O)CCn2ccc([N+](=O)[O-])n2)n1	-	-	-	-
Cc1cc(C(=O)CS(=O)(=O)c2ccc(F)cc2)cc(C)c1O	-	14µM	-	-
SMILES	SARS PLpro yeast	Sm TGR inh	Pf growth 48h	Pf growth 96h
CCc1nn2cc(C(=O)c3cc(C)ccc3O)cnc2c1-c1ccc(F)cc1	-	-	2.6µM	-
O=C(Nc1ccc(Br)cc1)C1CCCN1S(=O)(=O)c1cccs1 (stereo not drawn)	-	-	.	3.7µM
CCn1c(=O)c2cc(C(=O)N(CCCOC(C)C)Cc3ccco3)sc2c2ccccc21	.	-	.	.
CCOC(=O)c1ccc(NC(=S)NCCc2ccc(OC)c(OC)c2)cc1	-	?	?	10.4µM
Cc1c(NC(=O)/C(C#N)=C/c2ccccc2)c(=O)n(-c2ccccc2)n1C	-	-	?	-
CN1C(=O)NC(c2ccccc2[N+](=O)[O-])C2=C1CC(C)(C)CC2=O (stereo not drawn)	-	-	-[0.00184 µM]	9.3µM
O=C(Nn1c(O)c(C=C2N=c3ccccc3=N2)sc1=S)c1ccccc1Cl	-	-	.	?
O=C1C(=Cc2ccc(Br)o2)C(=O)c2ccccc21	-	11.2µM	-	-
CC(C)(C)c1ccc(OCC(=O)NCc2ccco2)c(Br)c1	-	10µM	-	-
COc1ccc(N(C(=O)CS(=O)CC(=O)Nc2ccc(F)cc2)C(C(=O)NC2CCCCC2)c2cccs2)cc1 (stereo not drawn)	-	-	-	?
Cc1cc(C)c(NC(=O)CN(C)C(=O)CNC(=O)c2cccs2)c(C)c1	-	-	-	-
CCc1cc2c(COC(=O)CCNS(=O)(=O)c3cccc(C(F)(F)F)c3)cc(=O)oc2cc1O	-	-	4.7µM	?
Cc1cc(Nc2c(C)n(C)n(-c3ccccc3)c2=O)n2c(nc3ccccc32)c1C#N	-	22µM	-	.
